These results are taken from PubChem BioAssay (Tox21).

Experiment [1] deals with Aryl hydrocarbon receptor (Homo sapiens) (UniProt P35869). As to the kind of experiment: qHTS assay to identify small molecule that activate the aryl hydrocarbon receptor (AhR) signaling pathway (AID 743085).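 For activation: HG2L7.5c1 human HepG2 liver cells with stably integrated DRE-driven firefly reporter; series mostly up to about 70 µM.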 Note: nearly all actives have a fitted effect of over 15% in size. Note: potency is the fitted concentration of half-maximal effect. The gist of the method: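 Luminescence (ONE-Glo) from a dioxin-responsive-element luciferase reporter in HG2L7.5c1 HepG2 cells after 24 hr compound exposure at 37C; viability measured by CellTiter-Fluor fluorescence beforehand.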
Sequence of Aryl hydrocarbon receptor (Homo sapiens) (P35869 whole entry, looked up): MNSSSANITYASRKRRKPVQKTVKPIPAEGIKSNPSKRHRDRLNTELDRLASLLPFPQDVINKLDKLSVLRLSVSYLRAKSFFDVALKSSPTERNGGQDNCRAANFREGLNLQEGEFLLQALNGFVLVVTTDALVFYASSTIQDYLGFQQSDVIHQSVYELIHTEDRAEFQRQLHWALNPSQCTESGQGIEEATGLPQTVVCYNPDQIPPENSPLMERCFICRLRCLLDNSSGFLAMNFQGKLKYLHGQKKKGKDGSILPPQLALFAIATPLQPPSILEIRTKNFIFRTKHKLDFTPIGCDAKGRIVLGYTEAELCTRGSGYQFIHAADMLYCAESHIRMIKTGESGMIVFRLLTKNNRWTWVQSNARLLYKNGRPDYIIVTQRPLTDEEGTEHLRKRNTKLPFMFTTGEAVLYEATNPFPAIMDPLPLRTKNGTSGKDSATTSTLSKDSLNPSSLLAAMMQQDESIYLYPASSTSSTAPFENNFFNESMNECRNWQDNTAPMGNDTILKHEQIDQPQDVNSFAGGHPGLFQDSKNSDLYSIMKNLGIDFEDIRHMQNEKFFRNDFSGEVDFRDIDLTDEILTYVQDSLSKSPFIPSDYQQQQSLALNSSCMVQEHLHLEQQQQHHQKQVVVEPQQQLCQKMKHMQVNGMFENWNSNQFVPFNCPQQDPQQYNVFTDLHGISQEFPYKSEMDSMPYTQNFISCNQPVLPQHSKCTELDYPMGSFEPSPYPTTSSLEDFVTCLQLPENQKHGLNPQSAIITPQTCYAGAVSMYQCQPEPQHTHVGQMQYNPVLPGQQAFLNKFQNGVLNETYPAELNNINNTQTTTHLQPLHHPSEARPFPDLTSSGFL
(In general: In qHTS, concentration-response curves come from the screen itself.)

Experiment [2] can be described thus: qHTS assay to identify small molecule that activate the aryl hydrocarbon receptor (AhR) signaling pathway - cell viability counter screen (AID 743086).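 Note: HepG2 liver cells carrying the AhR DRE luciferase reporter; series mostly up to about 70 µM; nearly all actives have a fitted effect of over 45% in size.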 An outline of the steps: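 HepG2-AhR-luc (HG2L7.5c1) cells, 4000/well, were preincubated 5 h at 37C, exposed to compound in qHTS format for 24 hr at 37C, then given CellTiter-Fluor for 30 min; viability was read as fluorescence in the reporter wells.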

The nature of experiment [3]: qHTS assay to identify small molecule antagonists of the peroxisome proliferator-activated receptor gamma (PPARg) signaling pathway - cell viability counter screen (AID 743194). Note: nearly all actives have a fitted effect of over 55% in size. An outline of the steps:
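PPARg-UAS-bla HEK293H cells were plated, rested 5 h at 37 C, then treated with compounds plus rosiglitazone (50 nM final) for 17 h at 37 C; viability was then read by CellTiter-Glo luminescence after 30 min at room temperature.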

Experiment [4] can be described thus: qHTS assay for small molecule agonists of the antioxidant response element (ARE) signaling pathway - cell viability counter screen (AID 743203; calls by dose curve; note: nearly all actives have a fitted effect of over 55% in size). The gist of the method:
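Seeded at 2,000 cells/well, ARE-bla HepG2 cells were incubated 5 hrs before compound addition. After 16 hrs of treatment at 37C with 5% CO2, CellTiter-Glo reagent was added and luminescence read 30 min later.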

A short description of experiment [5]: qHTS assay for small molecule activators of the heat shock response signaling pathway - cell viability counter screen (AID 743209). Note: nearly all actives have a fitted effect of over 50% in size. The gist of the method:
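First, HSE-bla HeLa cells were seeded at 1500 cells/well and kept overnight at 37 C. Next, compounds were pinned in and incubated 5 h. After the FRET substrate step, CellTiter-Glo was added and luminescence read 30 min later.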

A short description of experiment [6]: qHTS assay for small molecule activators of the heat shock response signaling pathway (AID 743210; active = well fitted activation curve with a large enough effect in the signal ratio in the repeat runs, with a control signal flat, not every such curve was filed as active; the % refers to the signal ratio; note: series mostly up to about 63 µM). An outline of the steps: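 HSE-bla HeLa cells (beta-lactamase reporter under heat shock response elements) were exposed to compounds for 5 h at 37 C, then loaded with LiveBLAzer B/G FRET substrate for 2.5 h at room temperature before fluorescence reading.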
The target of experiment [7] is Peroxisome proliferator-activated receptor gamma (Homo sapiens) (UniProt P37231). As to the kind of experiment: qHTS assay to identify small molecule antagonists of the peroxisome proliferator-activated receptor gamma (PPARg) signaling pathway (AID 743191; calls by dose curve; note: series mostly up to about 63 µM; nearly all actives have a fitted effect of over 30% in size). The gist of the method: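 GeneBLAzer PPARg UAS-bla HEK293H cells carrying a UAS-driven beta-lactamase reporter were plated at 3000 cells/well, preincubated 5 h at 37C, then given compound for 17 h at 37C; LiveBLAzer B/G FRET substrate was read after 1 h at room temperature.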
Sequence of Peroxisome proliferator-activated receptor gamma (Homo sapiens) (P37231 whole entry, looked up): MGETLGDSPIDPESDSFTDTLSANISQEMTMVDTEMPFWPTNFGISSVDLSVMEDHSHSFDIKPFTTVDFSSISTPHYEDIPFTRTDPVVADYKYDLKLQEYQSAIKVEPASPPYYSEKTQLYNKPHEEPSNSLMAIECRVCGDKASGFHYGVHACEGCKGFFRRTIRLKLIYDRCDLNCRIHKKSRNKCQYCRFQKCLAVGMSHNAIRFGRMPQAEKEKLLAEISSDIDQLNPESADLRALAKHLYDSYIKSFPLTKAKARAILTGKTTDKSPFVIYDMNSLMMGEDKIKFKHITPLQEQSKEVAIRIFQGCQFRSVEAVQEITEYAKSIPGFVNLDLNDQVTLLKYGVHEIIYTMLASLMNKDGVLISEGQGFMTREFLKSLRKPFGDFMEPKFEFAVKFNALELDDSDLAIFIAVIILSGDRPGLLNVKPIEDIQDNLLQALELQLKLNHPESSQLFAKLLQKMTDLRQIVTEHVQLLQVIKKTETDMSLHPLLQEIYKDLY

Experiment [8] can be described thus: qHTS assay to identify small molecule agonists of the peroxisome proliferator-activated receptor delta (PPARd) signaling pathway - cell viability counter screen (AID 743211). Note: nearly all actives have a fitted effect of over 55% in size. An outline of the steps: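 Viability was measured as CellTiter-Glo luminescence (30 min, room temperature) in the same wells as the beta-lactamase readout. GeneBLAzer PPARd UAS-bla HEK293H cells received compound after 5 h plating and were incubated 17 h at 37 C.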

A short description of experiment [9]: qHTS assay for small molecule agonists of the antioxidant response element (ARE) signaling pathway (AID 743202; active = well fitted activation curve with a large enough effect in the signal ratio in the repeat runs, not every such curve was filed as active; the % refers to the signal ratio; note: potency is the fitted concentration of half-maximal effect). An outline of the steps:
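Read-out: LiveBLAzer B/G FRET substrate fluorescence after 2 h at room temperature, following 16 h compound treatment at 37 C of HepG2 cells carrying an ARE-driven beta-lactamase reporter.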

Experiment [10] has as its target Peroxisome proliferator-activated receptor gamma (Homo sapiens) (UniProt P37231). Briefly: qHTS assay to identify small molecule agonists of the peroxisome proliferator-activated receptor gamma (PPARg) signaling pathway (AID 743094; active = well fitted activation curve with a large enough effect in the signal ratio in the repeat runs, not every such curve was filed as active; the % refers to the signal ratio). An outline of the steps: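 Quantitative HTS agonist mode: stable HEK293H line with UAS-beta-lactamase reporter under PPARg control, 17 h compound exposure at 37C, fluorescence after 1 h FRET substrate loading at room temperature.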

Results filed as inconclusive are left out. A number with no mark means an inactive call. The source made the active and inactive calls. Unless noted, calls come from the whole dose curve; as a rule, active = well fitted curve in the direction sought with a large enough effect in the repeat runs; inconclusive = weak or mixed curves; inactive = no such curve, though single readings can be large; an effect the other way counts as inactive or inconclusive.
% is set by controls: 0 for no effect and ±100 for the full control effect.

For `CC(CN1CC(=O)NC(=O)C1)N1CC(=O)NC(=O)C1` (centres undefined), the Potency result in [1] and in experiment [5] was “inactive” throughout. In addition, the outcome in experiment [2], in experiment [3], in experiment [4] and in [6] was inactive.
For the compound `C=CCN1CCc2nc(N)sc2CC1`, the Potency entry in experiment [1] is “inactive”. In addition, the call in experiment [2], in experiment [7], in experiment [3], in experiment [6] and in experiment [8] was inactive.
On to `NS(=O)(=O)c1cc2c(cc1C(F)(F)F)NCNS2(=O)=O`, for which the Potency result in experiment [1] and in [5] was “inactive” throughout. Also, the call in experiment [2], in [3], in [4], in experiment [6] and in experiment [8] was inactive.
Turning to `C/C(=N\O)c1ccc(OCC(=O)N2CCCCC2)cc1`, the Potency in [1] was 5.96 µM (active). Besides, the call in experiment [2], in experiment [3], in experiment [4], in experiment [6] and in [8] was inactive. Also, the Potency entry in experiment [5] is “inactive”.
For `CN(C)c1ccncc1`, the Potency entry in experiment [1], in experiment [9] and in experiment [5] was “inactive” throughout. Besides, the call in experiment [2], in experiment [3], in experiment [4], in experiment [6] and in experiment [8] was inactive.
Turning to `O=C(O)P(=O)(O)O`, the Potency result in [1], in [9] and in experiment [5] was “inactive” in each case. The call in [2], in [3], in [4], in experiment [6] and in experiment [8] was inactive.
Consider `CC(C)(C)NCC(O)COc1cccc2c1CCC(=O)N2` (centres undefined), for which, in [1], the Potency result is “inactive”. The outcome in [2], in [7], in [3], in experiment [4], in experiment [6] and in experiment [8] was inactive.
For the compound `CC12CCCC=C1C(=O)OC2=O` (centres undefined), the Potency result in [1], in experiment [9] and in experiment [5] was “inactive” each time. Further, the outcome in experiment [10], in experiment [7], in [3], in experiment [4], in experiment [6] and in experiment [8] was inactive.
Turning to `O=C(O)Cc1c(Cl)ccc(Cl)c1Cl`, the Potency entry in [1], in [9] and in [5] was “inactive” in each case. Besides, the compound was called inactive in [7], in [3], in [4], in experiment [6] and in experiment [8].
`COCCCOc1cc(C[C@@H](C[C@H](N)[C@@H](O)C[C@H](C(=O)NCC(C)(C)C(N)=O)C(C)C)C(C)C)ccc1OC`: the Potency result in experiment [1], in experiment [9] and in experiment [5] was “inactive” each time. The compound was called inactive in [10], in experiment [7], in experiment [3], in [4], in experiment [6] and in [8].
Turning to `CC(C)(O)c1ccc(C(C)(C)O)cc1`, the compound was called inactive in experiment [2], in [10], in experiment [7], in experiment [4], in experiment [6] and in experiment [8]. For the same compound, in experiment [9], the Potency entry was “inactive”.
As for `O=C(O)COc1ccc2ccccc2c1`, the result in [2], in [10], in experiment [7], in experiment [4], in [6] and in experiment [8] was inactive. Moreover, in [5], the Potency result is “inactive”.
Turning to `CCCCCCCCCCCCCCCCN(C)C`, the activation in experiment [1] is -0.709% [at 8.47 µM]; in experiment [9] it was 0.808% [at 8.36 µM]; in experiment [6] it was -0.814% [at 5.95 µM]. Further, the activity change, negative = cytotoxicity is 2.19% [at 5.95 µM] in experiment [3] and 1.19% [at 5.95 µM] in [8]. Moreover, the viability change, negative = cytotoxic in experiment [4] was 8.57% [at 8.36 µM].
Turning to `CCCCCCCOC(C)=O`, the result in experiment [2], in experiment [10], in experiment [7], in experiment [3], in experiment [4] and in experiment [6] was inactive. The Potency result in [9] and in experiment [5] was “inactive” each time.
`C[n+]1ccccc1/C=N/O`: the call in experiment [2], in [10], in [7], in experiment [3], in [4] and in experiment [6] was inactive. Moreover, the compound was classed as inactive in experiment [8]. Further, the Potency entry in [9] and in [5] was “inactive” each time.
In the case of `Cc1ccc(S(=O)(=O)NC(=O)NN2CC3CCCC3C2)cc1` (centres undefined), the Potency result in experiment [1] and in experiment [5] was “inactive” throughout. Also, the compound was classed as inactive in experiment [10], in experiment [7], in experiment [3], in [4], in experiment [6] and in [8].
Regarding `CCN1CCN(C(=O)N[C@@H](C(=O)N[C@@H]2C(=O)N3C(C(=O)O)=C(CSc4nnnn4C)CS[C@H]23)c2ccc(O)cc2)C(=O)C1=O`, the compound was classed as inactive in experiment [2], in [10], in [7], in experiment [3], in [4] and in experiment [6]. Further, in experiment [8], the result was inactive. Further, the Potency result in experiment [5] is “inactive”.
`CN1C(CCl)Nc2cc(Cl)c(S(N)(=O)=O)cc2S1(=O)=O` (centres undefined): the Potency entry in [1] and in experiment [5] was “inactive” throughout. Further, the result in [10], in [7], in [3], in experiment [4], in experiment [6] and in [8] was inactive. Also, the Potency in experiment [9] is 26.6 µM (active).
In the case of `C=CC(C)(CCC=C(C)C)OC(=O)C(C)C` (centres undefined), the Potency entry in experiment [1], in [9] and in experiment [5] was “inactive” in each case. Besides, the compound was classed as inactive in [7], in experiment [3], in [4], in experiment [6] and in [8].
For `CCCC[O][Al]([O]CCCC)[O]CCCC`, the Potency result in experiment [1] and in experiment [5] was “inactive” throughout. Besides, the outcome in experiment [7], in [3], in experiment [6] and in experiment [8] was inactive.
For the compound `NC(=O)CC[C@@H](N)C(=O)O`, the Potency result in experiment [1] and in [5] was “inactive” each time. Besides, the outcome in [10], in experiment [7], in experiment [3], in experiment [6] and in experiment [8] was inactive.
Regarding `COc1cnc(NS(=O)(=O)c2ccc(N)cc2)nc1`, the Potency entry in experiment [1] and in [9] was “inactive” in each case. Further, the result in [3], in experiment [4] and in experiment [6] was inactive.
In the case of `CCCCCCCCCCCCCC(=O)OCC`, the call in experiment [2], in experiment [10], in experiment [3], in experiment [4], in [6] and in experiment [8] was inactive. Also, in experiment [5], the Potency entry is “inactive”.
On to `O=S(=O)(O)c1cc(I)c(O)c2ncccc12`, for which the result in experiment [2], in experiment [10], in [7], in experiment [3], in [4] and in [6] was inactive. Moreover, the outcome in experiment [8] was inactive. Also, the Potency entry in [5] was “inactive”.
Take `O=C(OOC(=O)c1ccccc1)c1ccccc1`: the Potency result in experiment [1] and in experiment [5] was “inactive” throughout. The compound was called inactive in experiment [3], in experiment [4], in experiment [6] and in [8].
